# Test results reported in the supplement of paper PMC4022240.
# ± gives the standard deviation.
# T1: HaloTag-ATRX ADD domain (163-292)
# T1 chain: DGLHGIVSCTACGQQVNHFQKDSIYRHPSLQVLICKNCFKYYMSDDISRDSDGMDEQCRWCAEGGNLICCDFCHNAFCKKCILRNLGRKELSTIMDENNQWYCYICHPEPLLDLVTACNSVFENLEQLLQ
# B1: H3 112-124 I H A Kme R V T I M P Kme3 D I (peptide)
# chain: IHAKRVTIMPKDI
# B2: H3 112-124 I H A Kme R V T I M P Kme2 D I (peptide)
# chain: IHAKRVTIMPKDI
# B3: H3 112-124 I H A Kac R V T I M P Kme D I (peptide)
# chain: IHAKRVTIMPKDI
# B4: H3 73-85 E I A Q D F Kme3 Tph D L R F Q (peptide)
# chain: EIAQDFKTDLRFQ
# B5: H3 112-124 I H A Kme Rcit V T I M P K D I (peptide)
# chain: IHAKRVTIMPKDI
# Tests used:
# Experiment in all cases: peptide microarray binding signal (635 nm), min-max normalized on array (fraction of array maximum); higher = stronger binding
# [1] = molecular target: T1, HaloTag-ATRX ADD domain (163-292)
# Outline: (§1)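 An Axon GenePix 4000B scanned the arrays at 635 nm for signal and at 532 nm to catch misprints. Those arrays held histone 13-mer peptide–cellulose conjugates printed in triplicate on nitrocellulose with a Cy3 tracer, blocked overnight at 4°C and probed for 1 h at 4°C with biotin-labelled HaloTag reader fusions (10 nM to 1 μM) plus streptavidin-Alexa Fluor 647 or with rabbit histone antibodies (1:10,000 to 1:2,000) plus anti-rabbit Alexa 647. Each binding signal is a triplicate-spot mean intensity, scaled min-max within its library.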
# [2] = molecular target: HaloTag-ING2 PHD (mouse Ing2 200-280)
# Outline: as §1
# [3] = molecular target: anti-H3K4me3 antibody ab8580
# Outline: as §1
# [4] = molecular target: anti-H3K9me3 antibody ab8898
# Outline: as §1
# [5] = peptide region: H3 112-124, peptide modifications: H3K115me1 H3K122me3, binder concentration: 1:2,000 dilution
# [6] = peptide region: H3 112-124, peptide modifications: H3K115me1 H3K122me3, binder concentration: 1:10,000 dilution
# [7] = peptide region: H3 112-124, peptide modifications: H3K115me1 H3K122me2, binder concentration: 1:2,000 dilution
# [8] = peptide region: H3 112-124, peptide modifications: H3K115me1 H3K122me2, binder concentration: 1:10,000 dilution
# [9] = peptide region: H3 112-124, peptide modifications: H3K115ac H3K122me1, binder concentration: 1:2,000 dilution
# [10] = peptide region: H3 112-124, peptide modifications: H3K115ac H3K122me1, binder concentration: 1:10,000 dilution
# [11] = peptide region: H3 73-85, peptide modifications: H3K79me3 H3T80ph, binder concentration: 1:2,000 dilution
# [12] = peptide region: H3 73-85, peptide modifications: H3K79me3 H3T80ph, binder concentration: 1:10,000 dilution
# [13] = peptide region: H3 112-124, peptide modifications: H3K115me1 H3R116cit, binder concentration: 1:2,000 dilution
# [14] = peptide region: H3 112-124, peptide modifications: H3K115me1 H3R116cit, binder concentration: 1:10,000 dilution
binder,measurement,setting,value
B1,peptide microarray binding signal,"[1]; peptide region: H3 112-124, peptide modifications: H3K115me1 H3K122me3, binder concentration: 50 nM",0.00583 ± 0.00011
same,peptide microarray binding signal,"[1]; peptide region: H3 112-124, peptide modifications: H3K115me1 H3K122me3, binder concentration: 500 nM",0.0149 ± 0.00053
same,peptide microarray binding signal,"[2]; peptide region: H3 112-124, peptide modifications: H3K115me1 H3K122me3, binder concentration: 10 nM",0.0251 ± 0.0019
same,peptide microarray binding signal,"[2]; peptide region: H3 112-124, peptide modifications: H3K115me1 H3K122me3, binder concentration: 100 nM",0.0482 ± 0.004
same,peptide microarray binding signal,[3]; [5],0.00627 ± 0.0014
same,peptide microarray binding signal,[3]; [6],0.00548 ± 0.00038
same,peptide microarray binding signal,[4]; [5],0.0268 ± 0.0058
same,peptide microarray binding signal,[4]; [6],0.0121 ± 0.00038
B2,peptide microarray binding signal,"[1]; peptide region: H3 112-124, peptide modifications: H3K115me1 H3K122me2, binder concentration: 50 nM",0.00423 ± 4.3e-05
same,peptide microarray binding signal,"[1]; peptide region: H3 112-124, peptide modifications: H3K115me1 H3K122me2, binder concentration: 500 nM",0.00881 ± 0.00019
same,peptide microarray binding signal,"[2]; peptide region: H3 112-124, peptide modifications: H3K115me1 H3K122me2, binder concentration: 10 nM",0.0148 ± 0.0012
same,peptide microarray binding signal,"[2]; peptide region: H3 112-124, peptide modifications: H3K115me1 H3K122me2, binder concentration: 100 nM",0.0263 ± 0.0033
same,peptide microarray binding signal,[3]; [7],0.0016 ± 6.6e-05
same,peptide microarray binding signal,[3]; [8],0.001826 ± 1.7e-05
same,peptide microarray binding signal,[4]; [7],0.00125 ± 6.5e-05
same,peptide microarray binding signal,[4]; [8],0.00133 ± 2.3e-05
B3,peptide microarray binding signal,"[1]; peptide region: H3 112-124, peptide modifications: H3K115ac H3K122me1, binder concentration: 50 nM",0.00809 ± 8.8e-05
same,peptide microarray binding signal,"[1]; peptide region: H3 112-124, peptide modifications: H3K115ac H3K122me1, binder concentration: 500 nM",0.0164 ± 0.00068
same,peptide microarray binding signal,"[2]; peptide region: H3 112-124, peptide modifications: H3K115ac H3K122me1, binder concentration: 10 nM",0.0183 ± 0.00056
same,peptide microarray binding signal,"[2]; peptide region: H3 112-124, peptide modifications: H3K115ac H3K122me1, binder concentration: 100 nM",0.0281 ± 0.0012
same,peptide microarray binding signal,[3]; [9],0.00164 ± 0.00014
same,peptide microarray binding signal,[3]; [10],0.002054 ± 1.9e-05
same,peptide microarray binding signal,[4]; [9],0.00136 ± 6.1e-05
same,peptide microarray binding signal,[4]; [10],0.00138 ± 1.4e-05
B4,peptide microarray binding signal,"[1]; peptide region: H3 73-85, peptide modifications: H3K79me3 H3T80ph, binder concentration: 50 nM",0.001066 ± 5.3e-06
same,peptide microarray binding signal,"[1]; peptide region: H3 73-85, peptide modifications: H3K79me3 H3T80ph, binder concentration: 500 nM",0.0021 ± 0.00018
same,peptide microarray binding signal,"[2]; peptide region: H3 73-85, peptide modifications: H3K79me3 H3T80ph, binder concentration: 10 nM",0.00221 ± 6.6e-05
same,peptide microarray binding signal,"[2]; peptide region: H3 73-85, peptide modifications: H3K79me3 H3T80ph, binder concentration: 100 nM",0.00333 ± 0.0011
same,peptide microarray binding signal,[3]; [11],0.000887 ± 9.8e-05
same,peptide microarray binding signal,[3]; [12],0.00183 ± 0.00035
same,peptide microarray binding signal,[4]; [11],0.0135 ± 0.0079
same,peptide microarray binding signal,[4]; [12],0.00577 ± 0.0016
B5,peptide microarray binding signal,"[1]; peptide region: H3 112-124, peptide modifications: H3K115me1 H3R116cit, binder concentration: 50 nM",0.00947 ± 0.0002
same,peptide microarray binding signal,"[1]; peptide region: H3 112-124, peptide modifications: H3K115me1 H3R116cit, binder concentration: 500 nM",0.0238 ± 0.00041
same,peptide microarray binding signal,"[2]; peptide region: H3 112-124, peptide modifications: H3K115me1 H3R116cit, binder concentration: 10 nM",0.0192 ± 0.00041
same,peptide microarray binding signal,"[2]; peptide region: H3 112-124, peptide modifications: H3K115me1 H3R116cit, binder concentration: 100 nM",0.037 ± 0.0012
same,peptide microarray binding signal,[3]; [13],0.00225 ± 5.2e-05
same,peptide microarray binding signal,[3]; [14],0.00434 ± 0.00036
same,peptide microarray binding signal,[4]; [13],0.00249 ± 6.3e-05
same,peptide microarray binding signal,[4]; [14],0.00248 ± 5.9e-05
